We go through eleven compounds from PubChem BioAssay (NCI).

“And” between values parts separate entries of the source, which are not always exact repeats. Equal entries are not always repeated. About 79,000 compounds went through this panel and 15% of them were active in at least one assay; those are over-represented in the sample as a whole. A number with no mark means an inactive call. The source made the active and inactive calls. Cut-off read from the data, not from the text of the source: active = growth inhibition above about 70%; inactive = the rest.

Assay [1] in a line: NCI Yeast Anticancer Drug Screen. Data for the rad50 strain (AID 155).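 Note: 0% = growth of vehicle-only cultures of the same strain.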 As to conditions: S. cerevisiae rad50 strain growth inhibition, stronger effect = higher value. A digest of the protocol: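 Relative growth inhibition (compound vs vehicle) was measured in yeast with a defined repair-gene alteration.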
A short description of assay [2]: NCI Yeast Anticancer Drug Screen. Data for the mec2-1 strain (AID 157). As to conditions: S. cerevisiae mec2-1 strain, stronger effect = higher value. The method in brief: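 Yeast mec2-1 mutant treated with compound. Readout: growth inhibition vs vehicle controls.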
The nature of assay [3]: NCI Yeast Anticancer Drug Screen. Data for the cln2 rad14 strain (AID 165).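 Note: 0% = growth equal to vehicle treated cultures.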 The following applies: S. cerevisiae cln2 rad14 strain, stronger effect = higher value. The method in brief:
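cln2 rad14 yeast strain; compound exposure; growth inhibition read vs vehicle controls.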

The nature of assay [4]: NCI Yeast Anticancer Drug Screen. Data for the bub3 strain (AID 167). As to conditions: S. cerevisiae bub3 mutant strain, stronger effect = higher value. The method in brief: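 Screening used yeast with an engineered genetic alteration affecting cell cycle control. Compound-exposed cultures were compared with vehicle cultures, and reduced growth was taken as inhibition.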
The nature of assay [5]: NCI Yeast Anticancer Drug Screen. Data for the mlh1 rad18 strain (AID 175). The following applies: S. cerevisiae mlh1 rad18 strain growth inhibition, stronger effect = higher value. A digest of the protocol: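 Yeast w/ defined DNA-repair lesions; compound exposure; growth vs vehicle controls → % inhibition.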
Assay [6] is described as follows: NCI Yeast Anticancer Drug Screen. Data for the sgs1 mgt1 strain (AID 161).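 Note: 0% = growth of cultures given vehicle only.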 As to conditions: S. cerevisiae sgs1 mgt1 strain, stronger effect = higher value. A digest of the protocol: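 Test agents were incubated with a DNA-repair-mutant yeast strain. Growth was then read and compared against vehicle-treated controls.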
The mark [7] stands for this setting: at 5.0 µM (retest, dose inferred, filed as 0.5).
Setting [8] is: at 50.0 µM (retest, dose inferred, filed as 5.0).

With `CC(C)(C)c1ccc(OC(=O)Nc2ccc(Cl)cc2[N+](=O)[O-])c(Br)c1`, the growth inhibition in assay [1] (setting [7]) is -31%; in assay [1] (setting [8]), 32%; in assay [1] (at 50.0 µM) it was 33%; in assay [2] (setting [7]) it was 2%; in assay [2] (setting [8]), 9%; in assay [2] (at 50.0 µM) it was 64.2%. For the same compound, the growth inhibition in assay [3] (setting [7]) was 3%; in assay [3] (setting [8]), 7%; in assay [3] (at 50.0 µM) it was 90.8% (active); in assay [4] (setting [7]), 1%; in assay [4] (setting [8]) it was 14%; in assay [4] (at 50.0 µM), 20.1%. Besides, the growth inhibition in assay [5] (setting [7]) was 10%; in assay [5] (setting [8]), 38%; in assay [5] (at 50.0 µM) it was 77.5% (active).

For `CSC(SC)(C(=O)O)c1cc(-c2c(Cl)cccc2Cl)no1`, the growth inhibition in assay [1] (setting [7]) was 3%; in assay [1] (setting [8]), 27%; in assay [1] (at 50.0 µM), 39%; in assay [2] (setting [7]), 2%; in assay [2] (setting [8]), 42%; in assay [2] (at 50.0 µM) it was 44%. In addition, the growth inhibition in assay [3] (setting [7]) was -1%; in assay [3] (setting [8]), -5%; in assay [3] (at 50.0 µM), 17.1%; in assay [4] (setting [7]) it was 13%; in assay [4] (setting [8]), 73% (active); in assay [4] (at 50.0 µM), 51.6%. In addition, the growth inhibition was 0% in assay [5] (setting [7]), 36% in assay [5] (setting [8]) and 84.4% (active) in assay [5] (at 50.0 µM).

Take `O=C(O)C1C2CC3C(OC(=O)C31)C2Br` (centres undefined): the growth inhibition was 11.9% and 4.1% and 9.9% in assay [1] (at 50.0 µM); 2.75% and 16.8% and -4.3% in assay [2] (at 50.0 µM); -22.2% and 2.5% and 6.9% in assay [6] (at 50.0 µM); -24.1% and -98.7% and -25.1% in assay [3] (at 50.0 µM); -47.9% and 10.9% and 11.8% in assay [4] (at 50.0 µM); 11.2% and 18.6% and 32% in assay [5] (at 50.0 µM).

Take `N#CCCN(CCCN1CCOCC1)C(=S)Nc1cccc(C(F)(F)F)c1`: the growth inhibition in assay [2] (setting [7]) was 23%; in assay [2] (setting [8]) it was 33%; in assay [2] (at 50.0 µM), 35.8%; in assay [6] (setting [7]) it was 41%; in assay [6] (setting [8]), 37%; in assay [6] (at 50.0 µM), 71.1% (active). The growth inhibition in assay [3] (setting [7]) was 41%; in assay [3] (setting [8]), 60%; in assay [3] (at 50.0 µM), 59.5%; in assay [4] (setting [7]), 49%; in assay [4] (setting [8]) it was 58%; in assay [4] (at 50.0 µM) it was 49.8%. Moreover, the growth inhibition in assay [5] (setting [7]) is 48%; in assay [5] (setting [8]), 61%; in assay [5] (at 50.0 µM), 36%.

On to `O=C(NCCc1c(-c2ccccc2)[nH]c2ccccc12)C(F)(F)F`, for which the growth inhibition in assay [1] (setting [7]) is 11%; in assay [1] (at 50.0 µM), 46.6%; in assay [2] (setting [7]) it was -3%; in assay [2] (at 50.0 µM), 49.8%; in assay [6] (setting [7]), 10%; in assay [6] (at 50.0 µM), 79.5% (active). Further, the growth inhibition in assay [3] (setting [7]) is -2%; in assay [3] (at 50.0 µM), 59.2%; in assay [4] (setting [7]), -10%; in assay [4] (at 50.0 µM), 72.5% (active); in assay [5] (setting [7]), 3%; in assay [5] (at 50.0 µM), 60.3%.

For the compound `Cc1cc(O)c2c(c1)C(=O)c1c(c(O)cc(O)c1-c1c(O)cc(O)c3c1C(=O)c1cc(C)cc(O)c1C3=O)C2=O`, the growth inhibition in assay [2] (setting [7]) is 29%; in assay [2] (setting [8]), 70% (active); in assay [2] (at 50.0 µM), 70.3% (active); in assay [6] (setting [7]), 8%; in assay [6] (setting [8]), 64%; in assay [6] (at 50.0 µM), 69.8%. For the same compound, the growth inhibition in assay [3] (setting [7]) is 27%; in assay [3] (setting [8]), 79% (active); in assay [3] (at 50.0 µM), 58.1%; in assay [4] (setting [7]) it was 17%; in assay [4] (setting [8]), 69%; in assay [4] (at 50.0 µM) it was 63.7%. In addition, the growth inhibition was -8% in assay [5] (setting [7]), 80% (active) in assay [5] (setting [8]) and 59.1% in assay [5] (at 50.0 µM).

On to `Cc1ccc(N)c(Cc2c(O)ccc3ccccc23)c1`, for which the growth inhibition in assay [2] (setting [7]) is 4%; in assay [2] (setting [8]), 75% (active); in assay [2] (at 50.0 µM) it was 98.7% (active); in assay [6] (setting [7]), 1%; in assay [6] (setting [8]), 79% (active); in assay [6] (at 50.0 µM), 98.8% (active). Besides, the growth inhibition was -7% in assay [3] (setting [7]); 64% in assay [3] (setting [8]); 98.5% (active) in assay [3] (at 50.0 µM); 0% in assay [4] (setting [7]); 66% in assay [4] (setting [8]); 98.7% (active) in assay [4] (at 50.0 µM). Moreover, the growth inhibition in assay [5] (setting [7]) was 1%; in assay [5] (setting [8]) it was 82% (active); in assay [5] (at 50.0 µM) it was 98.6% (active).

As for `N#CC1C=C(Cl)c2ccc(Cl)cc2N1C(=O)c1ccccc1` (centres undefined), the growth inhibition is 17% in assay [2] (setting [7]); 99% (active) in assay [2] (setting [8]); 99.2% (active) in assay [2] (at 50.0 µM); 3% in assay [6] (setting [7]); 99% (active) in assay [6] (setting [8]); 99.3% (active) in assay [6] (at 50.0 µM). For the same compound, the growth inhibition in assay [3] (setting [7]) is 2%; in assay [3] (setting [8]) it was 99% (active); in assay [3] (at 50.0 µM) it was 99.4% (active); in assay [4] (setting [7]), 0%; in assay [4] (setting [8]), 98% (active); in assay [4] (at 50.0 µM) it was 98.3% (active). Besides, the growth inhibition in assay [5] (setting [7]) was 23%; in assay [5] (setting [8]), 99% (active); in assay [5] (at 50.0 µM) it was 99.2% (active).

As to `CCCCN(CCCC)CCC(O)(c1ccc(OC)c2ccccc12)C(O)(CCN(CCCC)CCCC)c1ccc(OC)c2ccccc12` (centres undefined), the growth inhibition in assay [1] (setting [7]) is 43%; in assay [1] (setting [8]), 99% (active); in assay [1] (at 50.0 µM), 99.2% (active); in assay [2] (setting [7]) it was -2%; in assay [2] (setting [8]) it was 100% (active); in assay [2] (at 50.0 µM), 99.7% (active). In addition, the growth inhibition in assay [3] (setting [7]) is 35%; in assay [3] (setting [8]), 99% (active); in assay [3] (at 50.0 µM), 98.9% (active); in assay [4] (setting [7]), 39%; in assay [4] (setting [8]), 99% (active); in assay [4] (at 50.0 µM), 99.2% (active). In addition, the growth inhibition in assay [5] (setting [7]) was 52%; in assay [5] (setting [8]), 99% (active); in assay [5] (at 50.0 µM), 97.5% (active).

In the case of `CNC(=O)OC(C)CN1c2ccccc2Sc2ccccc21` (centres undefined), the growth inhibition in assay [1] (setting [7]) was -10%; in assay [1] (setting [8]), 97% (active); in assay [1] (at 50.0 µM) it was 90.2% (active); in assay [2] (setting [7]), -21%; in assay [2] (setting [8]), 98% (active); in assay [2] (at 50.0 µM) it was 92.2% (active). The growth inhibition in assay [3] (setting [7]) is -1%; in assay [3] (setting [8]), 93% (active); in assay [3] (at 50.0 µM), 90.3% (active); in assay [4] (setting [7]) it was 1%; in assay [4] (setting [8]), 98% (active); in assay [4] (at 50.0 µM) it was 91.7% (active). The figures for the growth inhibition in assay [5] (setting [7]), in assay [5] (setting [8]) and in assay [5] (at 50.0 µM) were -11%, 98% (active) and 91.4% (active), respectively.

Take `CC(=O)Nc1cccc2cc(O)ccc12`: the growth inhibition was 16.8% and 18.5% and 17% in assay [1] (at 50.0 µM); -5.9% and 4.7% and -9.55% in assay [2] (at 50.0 µM); -2.2% and -3.8% and 10.3% in assay [6] (at 50.0 µM); -11.6% and -20.1% and 11.6% in assay [3] (at 50.0 µM); -11.8% and -11.7% and -4.3% in assay [4] (at 50.0 µM); 23.2% and 18.1% and 22.8% in assay [5] (at 50.0 µM).
